Laboratory results from PubChem BioAssay AID493231 (Broad Institute, 2011).
Entries with a potency or affinity are not part of this list. The source made the active and inactive calls. The rule behind the calls is not given here.

biological target: Acyl-homoserine lactone acylase PvdQ (Pseudomonas aeruginosa (strain ATCC 15692 / DSM 22644 / CIP 104116 / JCM 14847 / LMG 12228 / 1C / PRS 101 / PAO1)) (UniProt Q9I194); assay: P. aeruginosa PvdQ acylase inhibitors, dose response, biochemical, fluorescence, plate reader and imaging, cherry-picks (AID 493231); details: purified PvdQ acylase, fluorogenic substrate; series mostly up to 10 µM;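 note: more negative values mean stronger inhibition of the acylase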
Sequence (Q9I194 whole entry, looked up): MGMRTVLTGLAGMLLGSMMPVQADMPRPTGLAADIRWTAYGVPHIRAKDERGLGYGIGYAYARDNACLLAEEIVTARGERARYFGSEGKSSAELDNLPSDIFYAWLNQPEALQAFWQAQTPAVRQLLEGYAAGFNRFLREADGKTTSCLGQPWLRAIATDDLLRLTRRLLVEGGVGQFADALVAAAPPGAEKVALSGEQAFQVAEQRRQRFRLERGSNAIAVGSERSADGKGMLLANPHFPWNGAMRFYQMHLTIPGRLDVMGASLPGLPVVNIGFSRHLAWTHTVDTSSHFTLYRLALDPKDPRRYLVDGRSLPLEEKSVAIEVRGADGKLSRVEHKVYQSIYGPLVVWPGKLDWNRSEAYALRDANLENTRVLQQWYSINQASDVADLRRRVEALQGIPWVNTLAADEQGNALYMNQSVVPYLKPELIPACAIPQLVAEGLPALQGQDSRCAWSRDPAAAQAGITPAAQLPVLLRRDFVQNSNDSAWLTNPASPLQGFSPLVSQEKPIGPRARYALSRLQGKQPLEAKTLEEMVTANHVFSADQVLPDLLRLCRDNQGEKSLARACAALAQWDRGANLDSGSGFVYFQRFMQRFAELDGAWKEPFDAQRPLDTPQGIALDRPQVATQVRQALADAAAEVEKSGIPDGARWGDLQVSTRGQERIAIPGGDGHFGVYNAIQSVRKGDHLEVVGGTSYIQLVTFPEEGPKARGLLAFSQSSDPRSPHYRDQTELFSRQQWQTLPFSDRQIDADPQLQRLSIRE

Q: Which outcome does the source give for CC1(C)CC2(CCO1)NCCN1C(=O)CSC12 (stereo not drawn) here?
A: Its outcome is “inactive”.

Q: Cc1cc(N(CCCl)CCCl)ccc1C=NNC(=O)c1cccnc1 was tested. Which outcome did it give?
A: The outcome was “inactive”.

Q: O=[N+]([O-])c1ccc2c(c1)Cc1cc(O)ccc1-2 was tested. Which outcome did it give?
A: The outcome was “inactive”.
